# Compound activity from PubChem BioAssay.
# G9a block – G9a (human) methyltransferase inhibition; Q96KQ7; G9a H3K9 monomethylation, AlphaScreen, 2 h; Potency, µM (top dose mostly 102 µM), without a hit: at the highest dose activity, negative = inhibition, usual class: inhibitors; hit rate 8.8% among 350,000; further: on the % scale 0 is the no-effect control and ±100 the full control effect; nearly all actives have a fitted effect of over 75% in size
# Target sequence (Q96KQ7 913-1193 limits assumed): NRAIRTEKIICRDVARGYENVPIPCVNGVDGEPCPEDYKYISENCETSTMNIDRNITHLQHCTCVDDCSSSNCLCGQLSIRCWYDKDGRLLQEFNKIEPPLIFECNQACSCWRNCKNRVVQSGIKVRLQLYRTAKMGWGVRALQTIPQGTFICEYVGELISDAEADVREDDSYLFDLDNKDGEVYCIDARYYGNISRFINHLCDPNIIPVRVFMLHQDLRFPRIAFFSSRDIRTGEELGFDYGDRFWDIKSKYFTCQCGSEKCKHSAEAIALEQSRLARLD
#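 AlphaScreen detection with an anti-monomethyl H3K9 antibody quantified product after a 2 h room-temperature reaction containing 500 nM biotinylated H3K9 peptide, 20 µM SAM and 20 nM enzyme, which had been preincubated 15 min with compound.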
# Sfp inh – blocks B. subtilis Sfp PPTase activity | Q9F4F7 | Biochemical Sfp PPTase activity, qHTS | Potency, µM, without a hit: largest response in the series, negative = inhibition, usual class: inhibitors | hit rate 3.5% among 310,000 | AID 1490;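 further: the enzyme is Sfp with the accession as filed and its product quenches rhodamine fluorescence; 0% = enzyme reaction without inhibitor and -100% = no enzyme wells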
#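 Step 1, compound plus 15 nM Sfp-PPTase, 15 min, room temperature. Step 2, add rhodamine-CoA (5 uM) and BHQ-2-YbbR (12.5 uM). Step 3, read 525/598 nm fluorescence at 0 and 30 min.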
# JMJD2A Tudor inh – JMJD2A Tudor domain (human) inhibition. AID 504339. O75164. hit rate 4.4% among 390,000. Potency, µM (series often up to 114 µM), without a hit: at the top dose activity change, negative = inhibition, hits mostly inhibitors. AlphaScreen JMJD2A-Tudor / H3K4me3 peptide binding; further: on the % scale 0 is the no-effect control and ±100 the full control effect; nearly all actives have a fitted effect of over 50% in size
# HP1b chromo inh – inhibitors of HP1-beta chromodomain binding to methylated histone tails. P83916. AlphaScreen HP1-beta / biotin-H3K9me3 peptide binding. Potency, µM (series often up to 114 µM), without a hit: at the highest dose activity change, negative = inhibition, usual class: inhibitors. hit rate 0.56% among 390,000; further: nearly all actives have a fitted effect of over 70% in size
# Target sequence (P83916 whole entry, looked up): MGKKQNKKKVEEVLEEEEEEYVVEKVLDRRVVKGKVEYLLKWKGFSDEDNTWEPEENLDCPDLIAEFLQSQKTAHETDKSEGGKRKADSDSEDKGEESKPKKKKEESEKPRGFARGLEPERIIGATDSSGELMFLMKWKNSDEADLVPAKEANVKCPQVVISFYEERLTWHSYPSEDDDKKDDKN
#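 AlphaScreen: HP1-beta (50 nM) preformed 30 min with biotin-H3(1-18)K9me3 peptide (50 nM) in PBS pH 7.4, 0.01% Tween-20. Compound added for 30 min at RT, then streptavidin donor/nickel chelate acceptor beads (10 ug/mL) for 30 min.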
# TDP1 inh – TDP1 (human) enzyme inhibition; Q9NUW8; Potency, µM (doses to about 130 µM), for the others: top-dose activity change, negative = inhibition, most hits filed as inhibitors; hit rate 0.28% among 350,000; recombinant TDP1, AlphaScreen DNA substrate cleavage; further: on the % scale 0 is the no-effect control and ±100 the full control effect; nearly all actives have a fitted effect of over 40% in size
#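 AlphaScreen read-out: signal falls as enzyme removes the 3' tyrosine-FITC from a 5'-biotinylated DNA oligo (15 nM, 5 min, RT). Enzyme was E. coli-made recombinant Tdp1 at 1 nM, exposed to compound for 15 min beforehand; beads 10 ug/ml, 10 min.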
# BAZ2B inh – inhibitors of human BAZ2B bromodomain | Q9UIF8 | Potency, µM (highest dose often 114 µM), for the others: top-dose activity change, negative = inhibition, usual class: inhibitors | AlphaScreen BAZ2B-H3K14Ac peptide displacement | hit rate 4.4% among 360,000; further: on the % scale 0 is the no-effect control and ±100 the full control effect; nearly all actives have a fitted effect of over 60% in size
#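 In this displacement format the biotinylated H3(5-23) peptide acetylated at Lys14 serves as ligand at 50 nM, with BAZ2B at 50 nM in PBS pH 7.4 containing 0.01% Tween-20. Donor and acceptor beads are 10 ug/mL final.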
# Active calls of the source: *; ? = inconclusive; · = no result shown; ! = not confirmed by another sample; [ ] = dose if it differs, or a comment. In the library only some 12% were active in any assay of this set; here they are far more common. The call rests on the fitted dose curve; in most records, active means well fitted curve in the direction sought with a large enough effect; inconclusive means small, poorly fitted or top-dose-only effect, or another doubt; inactive means no such curve, though single readings can be large; an effect the other way counts as inactive or inconclusive. Potency means the concentration at half of the fitted maximal effect.
SMILES,G9a block,Sfp inh,JMJD2A Tudor inh,HP1b chromo inh,TDP1 inh,BAZ2B inh
Cc1ccc(/C=C2/SC(=O)NC2=S)o1,17.8µM*,22.4µM*,39.8µM*,?,?,50.1µM*
Cc1ccsc1C(=O)N1CCN(S(=O)(=O)c2cccc(F)c2)CC1,28.2µM*,·,-17.0%,-14.1%,·,6.6%
O=S(=O)(Nc1ccc(N2CCCCC2)cc1)c1cccc2cccnc12,15.8µM*,-0.9%,-35.6%,?,7.2%,?
CCCc1nnc(SCC(=O)N2CCCC2)n1Cc1ccco1,-2.4%,14.1%,-8.7%,18.2%,-10.1%,-31.3%
O=C(CCCCn1ccc(=O)[nH]c1=O)Nc1ccc(C(=O)O)c(O)c1,·,·,-3.4%,18.8%[57 µM],·,·
Cn1nccc1NS(=O)(=O)c1ccc(NC(=O)C(F)(F)F)cc1,-26.9%[59 µM],8.6%,-3.9%,31.0%,3.7%,-11.7%
N#Cc1c(NC(=O)COC(=O)c2ccc(O)cc2O)sc2c1CCC2,?,·,-35.5%,-14.7%,22.4µM*,-31.3%
CCCCCC(=O)N(O)C1CC(=O)N(c2ccccc2)C1=O (stereo not drawn),1.41µM*,12.6µM*,22.4µM*,-77.8%,9.6%,-29.3%
COc1cc(OC)c2ccc(=O)oc2c1C(CCN1CCOCC1)c1ccc(N(C)C)cc1 (stereo not drawn),28.2µM*,-3.2%,·,·,14.3%,·
Oc1ccc(Nc2nc(-c3ccc(Cl)cc3)cs2)cc1,·,-20.0%,·,·,20.7%,·
Cc1cccc2cc3c(N)c(C#N)sc3nc12,7.94µM*,8.2%,10.8%,111.8%,-8.7%,9.1%
CCOC(=O)CSc1nnnn1-c1cccc2ccccc12,10µM*,-2.0%,11.6%,74.7%,-1.1%,12.8%
S=c1[nH]c2ccc(Cl)cc2s1,1.12µM*,-3.8%,?,-5.8%,2.9%,-22.3%
O=C(Nc1ccccc1)Nc1ccc(Oc2ncnc3cc(Cl)ccc23)nc1,13.1%[59 µM],16.4%,-14.7%,22.4%,·,-0.6%
CCCc1ccc(S(=O)(=O)N2CCN(C(C)C(=O)NCc3ccccc3)CC2)cc1 (stereo not drawn),56.2µM*,·,-24.1%,13.5%,-4.0%,7.2%
COc1c(S(=O)(=O)N2CCN(C)CC2)ccc(Cl)c1Cl,·,20.2%,-11.0%,7.2%,·,34.7%
CCOC(=O)c1ccc(NC(=O)CSc2nnc(-c3ccncc3)n2-c2ccccc2)cc1,-16.1%[59 µM],·,-27.9%,29.0%,4.7%,4.0%
O=C(CCN1C(=O)/C(=C\c2cccs2)SC1=S)Nc1ccc(C(=O)O)cc1,?,12.9%,?,5.5%,2.6%,-13.9%
CN(C(=O)c1ccc(NC(=O)C2CCCN(C(=O)OC(C)(C)C)C2)cc1)C1CCCCC1 (stereo not drawn),·,·,-19.3%,22.5%,0.3%,·
S=C(NCCCN(Cc1ccc(Cl)cc1)c1ccc(-c2ccccc2)cn1)NCCCN(Cc1ccc(Cl)cc1)c1ccc(-c2ccccc2)cn1,·,·,?,-6.7%,·,·
Cc1ccc2nsnc2c1NC(=O)c1cncc(Br)c1,56.2µM*,-21.0%,-12.6%,21.7%,2.6%,3.8%
O=C(Nc1nnc(SCc2ccc(F)cc2)s1)c1ccccn1,50.1µM*,2.4%,28.2µM*,64.9%,7.5%,25.1µM*
C/C=C/C=C\C(=O)Nc1cccc(C2=NOC3(C2)C[C@H](C(N)=O)N(C(=O)CC#N)C3)c1 (stereo partly drawn),-23.8%[12.7 µM],12.6µM*,?,-12.0%,·,-21.2%
CC(NCc1ccc2c(c1)OCO2)C(=O)N1CCc2ccccc21 (stereo not drawn),3.1%,9.1%,-25.5%,7.8%,-1.1%,-0.3%
CCN(c1ccccc1)S(=O)(=O)c1ccc(OC)c(NC(=O)CCc2nc3ccccc3c(=O)[nH]2)c1,44.7µM*,·,-15.2%,11.0%,·,-0.9%
SMILES,G9a block,Sfp inh,JMJD2A Tudor inh,HP1b chromo inh,TDP1 inh,BAZ2B inh
O=c1[nH]c2ccc(Cl)cc2c(-c2ccccc2)c1SC(=S)N1CCOCC1,?,11.2µM*,?,-19.5%,6.8%,-34.4%
CCC(C)(C)NC(=O)C(c1ccccn1)N(C(=O)c1csnn1)c1ccc(C)c(C)c1 (stereo not drawn),-2.6%,5.4%,-8.2%,32.0%,6.1%,-12.2%
Brc1ccc(CSc2nccn2-c2ccccc2)cc1,44.7µM*,-4.5%,56.2µM*,?,5.9%,39.8µM*
COc1ccc(S(=O)(=O)NNC(=O)C2COc3ccccc3O2)cc1[N+](=O)[O-] (stereo not drawn),8.9%[0.501 µM],·,-17.3%,-13.4%,-4.6%,4.7%
COC(=O)c1ccc(C2Nc3cccc4cccc(c34)N2)cc1,28.2µM*,?,20µM*,44.7µM*,3.8%,35.5µM*
COc1cc(NC(=O)c2cccnc2SC)cc(OC)c1OC,16.3%,17.6%,-7.5%[57.1 µM],48.6%,2.9%,-2.5%
CCOc1ccc(Cn2c(O)cc(=O)[nH]c2=O)cc1,?,50.1µM*,-18.8%,41.5%,3.0%[56.1 µM],-3.0%
S=C(NCc1ccncc1)Nc1ccc(Cl)c(Cl)c1,28.8%[59 µM],7.1%,-15.1%,53.8%,2.7%,0.0%
O=C(CSc1ncc2c(n1)-c1cc(Cl)ccc1N(Cc1ccccc1)S2(=O)=O)NCc1ccccc1,7.6%[59 µM],·,-15.3%,13.2%,2.6%,-0.4%
COc1ccc(C(C)n2c(C)c3c(C)nnc(C)c3c2C)cc1 (stereo not drawn),?,-16.3%,?,-14.4%,5.7%,89.1µM*!
Cc1ccc(-n2nc(C)c(Sc3ccccc3[N+](=O)[O-])c2N)cc1,10µM*,-19.8%,?,?,6.7%,35.5µM*
C/C(Cl)=C\COc1cc(C)nc2c(Br)cccc12,203.3%,-2.8%,133.3%,204.9%,-2.6%,124.2%
CC1CCCC(N2CCN(C(=O)c3ccc([N+](=O)[O-])cc3)CC2)C1 (stereo not drawn),22.4µM*,-14.4%,22.4µM*,?,5.2%,56.2µM*
CCCCNc1nc2sc3c(c2c(=O)n1-c1cccc(Cl)c1)CCN(C)C3,?,14.3%,-18.7%,-2.7%,·,-15.8%
CC1CCCN(C(=O)CN2CCN(C(=O)c3ccco3)CC2)C1 (stereo not drawn),25.1µM*,3.6%,-2.5%,33.6%,5.6%,-5.7%
COc1ccc(CCN(C)CCC(=O)Nc2cccc(C)c2)cc1OC,?,9.2%,-19.2%,22.5%,4.1%,-7.9%
